Source: PubChem
HT1080-NT tox = qHTS for induction of synthetic lethality in tumor cells producing 2HG: qHTS for the HT-1080-NT fibrosarcoma cell line; AID 686970, 2013; 1.6% of 360,000 active; HT-1080-NT fibrosarcoma viability, CellTiter-Glo ATP luminescence, 48 h; Potency, µM (titrated, usually from 46.1 µM), without a hit: at the top dose activity, negative = less viability, hits mostly cytotoxic;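 note: NT is the 2HG producing partner of a matched IDH1 knockdown line; potency is the fitted concentration of half-maximal effect; 0% = DMSO-treated cells and -100% = media-only wells without cells; nearly all actives have a fitted effect of over 55% in size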
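Luminescent CellTiter-Glo readout after 48 hours of compound exposure at 37 degrees C defined viability of HT-1080-NT cells. Activity was normalized to DMSO wells and cell-free media wells; concentration-response curves were fitted and assigned curve classes.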
DT40 TDP1 CPT = qHTS for Inhibitors of human tyrosyl-DNA phosphodiesterase 1 (TDP1): qHTS in cells in presence of CPT | 12% of 420,000 active | Potency, µM (series often up to 46.2 µM), for inactives: at the top dose activity change, negative = growth inhibition, hits mostly inhibitors | chicken DT40 Tdp1-/-;hTDP1 cells + 20 nM CPT, ATP luminescence, 48 h; note: potency is the fitted concentration of half-maximal effect; nearly all actives have a fitted effect of over 55% in size
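Chicken DT40 Tdp1-/- cells complemented with human TDP1, 400 cells/well, exposed to compounds plus 20 nM camptothecin for at least 48 h at 37 C; viability read as ATP content by CellTiter-Glo luminescence.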
TDP1 cell noCPT = qHTS for Inhibitors of human tyrosyl-DNA phosphodiesterase 1 (TDP1): qHTS in cells in absence of CPT; DT40 Tdp1-/- hTDP1 cells, no CPT, ATP luminescence, 48 h; Potency, µM (titrated, usually from 46.2 µM), inactives show at the highest dose activity change, negative = growth inhibition, actives largely listed as inhibitors; 15% of 420,000 active; AID 686978, 2013; note: potency is the fitted concentration of half-maximal effect; nearly all actives have a fitted effect of over 55% in size
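A cellular qHTS used chicken DT40 cells lacking endogenous Tdp1 but carrying stably transfected human TDP1. Compounds were applied without camptothecin, and cell growth kinetics were judged by ATP-dependent luminescence after ≥48 hr.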
HT1080 IDH1KD tx = qHTS for induction of synthetic lethality in tumor cells producing 2HG: qHTS for the HT-1080-IDH1KD cell line; AID 686971, 2013; HT-1080 IDH1 knockdown viability, ATP luminescence, 48 h; Potency, µM (titrated, usually from 46.1 µM), for the others: top-dose activity, negative = toxicity, usual class: cytotoxic; 2% of 360,000 active;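 note: potency is the fitted concentration of half-maximal effect; 0% = DMSO wells and -100% = cell-free medium wells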
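IDH1KD HT-1080 cells, 750/well, RPMI + 5% FBS; compound pinned after 2 h settling; 48 h, 37 °C; CellTiter-Glo luminescence; % activity normalised to DMSO and no-cell wells; curves fitted, classed by r2 and efficacy.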
IL1B secr inh = qHTS for Inhibitors of Inflammasome Signaling: IL-1-beta AlphaLISA Primary Screen; THP-1 LPS/ATP IL-1B secretion, AlphaLISA, 16 h; active compounds read low; activity change, % at 57.5 µM; 4.7% of 360,000 active; AID 743279, 2014; in the data active = activity change below about -50%; inconclusive = mostly about -30% to -49%
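Secreted IL-1B measured by AlphaLISA bead assay after 16 h compound exposure of THP-1 cells; compounds (final up to 57.5 uM) added 1 h before LPS (250 ng/mL) and ATP (1.25 mM) stimulation; lower signal means less secretion.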
An asterisk follows results filed as active. Sampled rows, rich in hits. Any-hit rate of the full collection: about 19%. Unless noted, calls come from the whole dose curve; as a rule, active = well fitted curve in the direction sought with a large enough effect; inconclusive = small, poorly fitted or top-dose-only effect, or another doubt; inactive = no such curve, though single readings can be large; an effect the other way counts as inactive or inconclusive. Unless noted, % is set by controls: 0 for no effect and ±100 for the full control effect.

Clc1ccc(CN=C(Nc2ccccc2)NC2CCCCC2)cc1 was read as HT1080-NT tox 21µM*, DT40 TDP1 CPT 18µM*, TDP1 cell noCPT 23µM* and HT1080 IDH1KD tx 16µM*.
`CCn1c2nc(SCCN3CCOCC3)nnc2c2cc(C)cc(C)c21` gave HT1080-NT tox -22%, DT40 TDP1 CPT 16µM*, TDP1 cell noCPT inconclusive, HT1080 IDH1KD tx -25% and IL1B secr inh 0.
`COC(=O)c1sccc1S(=O)(=O)Nc1ccc(S(N)(=O)=O)cc1` gave HT1080-NT tox 16%, DT40 TDP1 CPT 1%, TDP1 cell noCPT -3%, HT1080 IDH1KD tx 19% and IL1B secr inh 1.
Screening COC(=O)c1ccc(NC(=O)CC2C(=O)N(c3ccc(F)cc3)C(=O)N2Cc2ccc(OC)cc2)cc1 (stereo not given) returned DT40 TDP1 CPT inconclusive and TDP1 cell noCPT 18µM*.
`O=C(/C=C/c1cn(CC(O)CN2CCCCC2)c2ccccc12)c1ccccc1` (stereo not given) gave HT1080-NT tox inconclusive, DT40 TDP1 CPT inconclusive, TDP1 cell noCPT inconclusive, HT1080 IDH1KD tx 16µM* and IL1B secr inh -87*.
Screening COc1ccc(OCC(=O)N(C)CC2COc3ccccc3O2)cc1 (stereo not given) returned HT1080-NT tox -11%, DT40 TDP1 CPT 18µM*, TDP1 cell noCPT inconclusive, HT1080 IDH1KD tx -9% and IL1B secr inh -5.
For N#CC(CC(=O)OCc1ccccc1)NC(=O)OCc1ccccc1 (stereo not given) the results were HT1080-NT tox 8%, DT40 TDP1 CPT inconclusive, TDP1 cell noCPT -22%, HT1080 IDH1KD tx 4% and IL1B secr inh 12.
Screening O=C(/C=C/c1cc(Br)ccc1O)c1ccco1 returned HT1080-NT tox 9.2µM*, DT40 TDP1 CPT 6.5µM*, TDP1 cell noCPT 2.6µM*, HT1080 IDH1KD tx 9.2µM* and IL1B secr inh -71*.
CCC[C@H]1CN(c2ccc(OC)cc2)C(=O)[C@@H]1CC(=O)NC was read as HT1080-NT tox 15%, DT40 TDP1 CPT 1%, TDP1 cell noCPT -1%, HT1080 IDH1KD tx 3% and IL1B secr inh 18.
`Cc1cc(C(=O)N/N=C/c2ccc([N+](=O)[O-])cc2)c2ccccc2n1` gave HT1080-NT tox 18µM*, DT40 TDP1 CPT 2.9µM*, TDP1 cell noCPT 3.3µM*, HT1080 IDH1KD tx 4.6µM* and IL1B secr inh 13.
Screening O=C(NCc1ccco1)c1cc(-c2ccccc2)c(N2CCOCC2)s1 returned HT1080-NT tox -7%, DT40 TDP1 CPT -1%, TDP1 cell noCPT -11%, HT1080 IDH1KD tx -10% and IL1B secr inh -14.
CCCn1c(SCC(=O)N2CCN(c3ccc(OC)cc3)CC2)nc2c1c(=O)n(C)c(=O)n2C was read as HT1080-NT tox 0%, DT40 TDP1 CPT 18µM*, TDP1 cell noCPT 16µM*, HT1080 IDH1KD tx -10% and IL1B secr inh 57.
`O=c1[nH]c(C2CCN(S(=O)(=O)c3ccccc3C(F)(F)F)CC2)nc2c1nnn2Cc1cccc(F)c1` gave HT1080-NT tox inconclusive, DT40 TDP1 CPT inconclusive, TDP1 cell noCPT inconclusive, HT1080 IDH1KD tx 16µM* and IL1B secr inh inconclusive.
`CCOc1ncccc1C(=O)NCC(c1ccccc1)N(C)C` (stereo not given) gave HT1080-NT tox -16%, DT40 TDP1 CPT inconclusive, TDP1 cell noCPT 1%, HT1080 IDH1KD tx -6% and IL1B secr inh -1.
CNC(C)C#Cc1c(-c2cc(OC)c(OC)c(OC)c2)noc1C (stereo not given) was read as HT1080-NT tox -16%, DT40 TDP1 CPT inconclusive, TDP1 cell noCPT 16µM*, HT1080 IDH1KD tx -2% and IL1B secr inh 34.
Screening CCN(CC)c1ccc(/C=N/NC(=O)c2cccc(S(=O)(=O)N3CCOCC3)c2)c(O)c1 returned HT1080-NT tox inconclusive, DT40 TDP1 CPT 4.1µM*, TDP1 cell noCPT 5.8µM*, HT1080 IDH1KD tx inconclusive and IL1B secr inh 200.
Screening CCC(C(=O)Nc1ccc([N+](=O)[O-])cn1)c1ccccc1 (stereo not given) returned HT1080-NT tox -14%, DT40 TDP1 CPT -18%, TDP1 cell noCPT inconclusive, HT1080 IDH1KD tx -4% and IL1B secr inh -3.
`COc1ccc(N2CCN(C(=O)c3cn(CC(C)C)c(=O)c4c3c3ccccc3n4C)CC2)cc1` gave DT40 TDP1 CPT inconclusive and TDP1 cell noCPT 23µM*.
Screening Cc1ccc(S(=O)(=O)c2c(N)n(Cc3ccco3)c3nc4ccccc4nc23)cc1 returned HT1080-NT tox inconclusive, DT40 TDP1 CPT inconclusive, TDP1 cell noCPT 18µM*, HT1080 IDH1KD tx inconclusive and IL1B secr inh -7.
For NC(=O)c1nn(CC(=O)Nc2cccc(S(=O)(=O)N3CCCC3)c2)c(=O)c2ccccc12 the results were HT1080-NT tox 4%, DT40 TDP1 CPT -26%, TDP1 cell noCPT -1%, HT1080 IDH1KD tx 2% and IL1B secr inh 15.
Screening COc1ccc(Cl)cc1NC(=O)C(=O)NCc1ccncc1 returned HT1080-NT tox -1%, DT40 TDP1 CPT -16%, TDP1 cell noCPT -27%, HT1080 IDH1KD tx -1% and IL1B secr inh -52*.
Screening CN1CCN(CCCNC(=O)c2ccc(CS(=O)(=O)c3ccc(Br)cc3)o2)CC1 returned HT1080-NT tox 12%, DT40 TDP1 CPT -1%, TDP1 cell noCPT 5%, HT1080 IDH1KD tx 2% and IL1B secr inh 22.
Screening Cc1ccc2nc(Cl)c(CN(C(=O)c3cnccn3)C3CCCCC3)cc2c1 returned HT1080-NT tox 2%, DT40 TDP1 CPT inconclusive, TDP1 cell noCPT inconclusive, HT1080 IDH1KD tx 0% and IL1B secr inh -5.
